Out of some 5,500 compounds screened, about 2,000 (36%) were called active. Inconclusive results (about 18%) are left out. No stated cut-off is given here; in the data, active means normalized growth mostly below about 0.91 (no sharp cut-off); inconclusive means no clear call, values can overlap the other calls; inactive means mostly above about 0.92. The list shows a part of the results.
Test: chemical genetic growth profiling, strain panel (AID 1159580);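 further: tested at 20 µM; growth read once vehicle control cultures reached saturation at 30 °C; 1 = growth at the plate median or of vehicle wells; lower values mean less growth of the strain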
Conditions: growth OD

Measured: normalized growth

C[N+](C)(C)CC(=O)[O-]
inactive: S. cerevisiae deletion strains, locus YJR075W, strain HOC1, hits give low values 0.977 | S. cerevisiae deletion strains, locus YKL009W, strain mrt4, hits give low values 0.972 | S. cerevisiae deletion strains, locus YKL068W, hits give low values 0.976 | S. cerevisiae deletion strains, locus YKL085W, strain MDH1 (second series), hits give low values 0.978 | S. cerevisiae deletion strains, locus YKL085W, strain MDH1, hits give low values 0.978 | S. cerevisiae deletion strains, locus YKL160W, strain elf1, hits give low values 0.995 | S. cerevisiae deletion strains, locus YKL190W, strain CNB1, hits give low values 0.976 | S. cerevisiae deletion strains, locus YKR001C, strain vps1, hits give low values 0.982 | S. cerevisiae deletion strains, locus YKR026C, strain gcn3, hits give low values 1.02 | S. cerevisiae deletion strains, locus YKR091W, strain srl3, hits give low values 0.976 | S. cerevisiae deletion strains, locus YLL001W, strain dnm1, hits give low values 0.949 | S. cerevisiae deletion strains, locus YLL026W, hits give low values 0.982 | S. cerevisiae deletion strains, locus YLL041C, strain sdh2, hits give low values 0.963 | S. cerevisiae deletion strains, locus YLR027C, strain aat2, hits give low values 0.989 | S. cerevisiae deletion strains, locus YLR039C, strain RIC1, hits give low values 0.952 | S. cerevisiae deletion strains, locus YLR058C, strain SHM2, hits give low values 1 | S. cerevisiae deletion strains, locus YLR102C, strain apc9, hits give low values 0.992 | S. cerevisiae deletion strains, locus YLR113W, strain HOG1, hits give low values 0.981 | S. cerevisiae deletion strains, locus YLR221C, strain rsa3, hits give low values 1 | S. cerevisiae deletion strains, locus YLR258W, strain gsy2, hits give low values 0.985 | S. cerevisiae deletion strains, locus YLR262C, strain YPT6 (second series), hits give low values 0.948 | S. cerevisiae deletion strains, locus YLR262C, strain YPT6, hits give low values 0.938 | S. cerevisiae deletion strains, locus YLR268W, strain sec22, hits give low values 0.96 | S. cerevisiae deletion strains, locus YLR320W, strain mms22, hits give low values 1.01 | S. cerevisiae deletion strains, locus YLR330W, strain CHS5, hits give low values 0.99 | S. cerevisiae deletion strains, locus YLR342W, strain FKS1 (second series), hits give low values 1.04 | S. cerevisiae deletion strains, locus YLR342W, strain FKS1, hits give low values 0.988 | S. cerevisiae deletion strains, locus YLR357W, strain rsc2, hits give low values 0.969 | S. cerevisiae deletion strains, locus YLR370C, strain arc18, hits give low values 0.985 | S. cerevisiae deletion strains, locus YLR371W, strain rom2, hits give low values 0.993 | S. cerevisiae deletion strains, locus YLR384C, strain iki3, hits give low values 0.967 | S. cerevisiae deletion strains, locus YLR418C, strain cdc73, hits give low values 0.99 | S. cerevisiae deletion strains, locus YML016C, strain PPZ1, hits give low values 1.01 | S. cerevisiae deletion strains, locus YML032C, strain rad52, hits give low values 0.97 | S. cerevisiae deletion strains, locus YML120C, strain ndi1, hits give low values 0.98 | S. cerevisiae deletion strains, locus YML124C, strain tub3, hits give low values 0.992 | S. cerevisiae deletion strains, locus YMR058W, strain fet3, hits give low values 0.987 | S. cerevisiae deletion strains, locus YMR078C, strain ctf18, hits give low values 0.981 | S. cerevisiae deletion strains, locus YMR125W, strain sto1, hits give low values 0.951 | S. cerevisiae deletion strains, locus YMR129W, hits give low values 0.975 | S. cerevisiae deletion strains, locus YMR205C, strain PFK2, hits give low values 0.986 | S. cerevisiae deletion strains, locus YMR223W, strain ubp8, hits give low values 1.03 | S. cerevisiae deletion strains, locus YMR231W, strain pep5, hits give low values 0.972 | S. cerevisiae deletion strains, locus YMR263W, strain SAP30, hits give low values 0.977 | S. cerevisiae deletion strains, locus YMR307W, strain GAS1, hits give low values 1.04 | S. cerevisiae deletion strains, locus YNL067W, strain RPL9B, hits give low values 0.982 | S. cerevisiae deletion strains, locus YNL071W, strain lat1, hits give low values 0.989 | S. cerevisiae deletion strains, locus YNL128W, strain TEP1, hits give low values 0.989 | S. cerevisiae deletion strains, locus YNL153C, strain GIM3, hits give low values 0.985 | S. cerevisiae deletion strains, locus YNL183C, strain NPR1, hits give low values 0.938 | S. cerevisiae deletion strains, locus YNL209W, strain ssb2, hits give low values 0.995 | S. cerevisiae deletion strains, locus YNL233W, strain BNI4, hits give low values 0.997 | S. cerevisiae deletion strains, locus YNL248C, strain rpa49, hits give low values 1.01 | S. cerevisiae deletion strains, locus YNL250W, strain rad50, hits give low values 0.991 | S. cerevisiae deletion strains, locus YNL271C, strain bni1, hits give low values 0.992 | S. cerevisiae deletion strains, locus YNL298W, strain CLA4, hits give low values 0.97 | S. cerevisiae deletion strains, locus YNL307C, strain MCK1, hits give low values 0.999 | S. cerevisiae deletion strains, locus YNL322C, strain KRE1 (second series), hits give low values 0.964 | S. cerevisiae deletion strains, locus YNL322C, strain KRE1, hits give low values 0.99 | S. cerevisiae deletion strains, locus YNR049C, strain mso1, hits give low values 0.974 | S. cerevisiae deletion strains, locus YNR052C, strain pop2, hits give low values 0.984 | S. cerevisiae deletion strains, locus YOL006C, strain TOP1, hits give low values 0.975 | S. cerevisiae deletion strains, locus YOL012C, strain htz1 0.729 | S. cerevisiae deletion strains, locus YOL147C, strain pex11, hits give low values 1 | S. cerevisiae deletion strains, locus YOR001W, strain rrp6, hits give low values 0.969 | S. cerevisiae deletion strains, locus YOR061W, strain CKA2, hits give low values 1 | S. cerevisiae deletion strains, locus YOR069W, strain VPS5, hits give low values 0.995 | S. cerevisiae deletion strains, locus YOR070C, strain gyp1, hits give low values 0.994 | S. cerevisiae deletion strains, locus YOR080W, strain dia2, hits give low values 0.951 | S. cerevisiae deletion strains, locus YOR083W, strain WHI5, hits give low values 0.971 | S. cerevisiae deletion strains, locus YOR106W, strain vam3, hits give low values 0.925 | S. cerevisiae deletion strains, locus YOR136W, strain idh2, hits give low values 0.985 | S. cerevisiae deletion strains, locus YOR144C, strain elg1, hits give low values 0.991 | S. cerevisiae deletion strains, locus YOR184W, strain ser1, hits give low values 0.989 | S. cerevisiae deletion strains, locus YOR231W, strain MKK1, hits give low values 0.986 | S. cerevisiae deletion strains, locus YOR265W, strain rbl2, hits give low values 0.985 | S. cerevisiae deletion strains, locus YOR270C, strain vph1, hits give low values 0.956 | S. cerevisiae deletion strains, locus YOR290C, strain snf2, hits give low values 1 | S. cerevisiae deletion strains, locus YOR316C, strain cot1, hits give low values 0.972 | S. cerevisiae deletion strains, locus YPL051W, strain arl3, hits give low values 0.99 | S. cerevisiae deletion strains, locus YPL055C, strain LGE1, hits give low values 0.944 | S. cerevisiae deletion strains, locus YPL078C, strain atp4, hits give low values 0.954 | S. cerevisiae deletion strains, locus YPL106C, strain sse1, hits give low values 0.982 | S. cerevisiae deletion strains, locus YPL240C, strain hsp82, hits give low values 0.976 | S. cerevisiae deletion strains, locus YPL241C, strain CIN2, hits give low values 0.999 | S. cerevisiae deletion strains, locus YPL256C, strain CLN2, hits give low values 1 | S. cerevisiae deletion strains, locus YPR119W, strain clb2, hits give low values 0.994 | S. cerevisiae deletion strains, locus YPR141C, strain kar3, hits give low values 0.979 | S. cerevisiae deletion strains, locus YPR163C, strain tif3, hits give low values 0.992 | S. cerevisiae deletion strains, locus YPR167C, strain met16, hits give low values 0.986 | S. cerevisiae deletion strains, strain wtn01, hits give low values 0.96 | S. cerevisiae strains, strain wild type, hits give low values 0.996

Source: PubChem BioAssay AID1159580 (chemical genetic matrix, 2015)
